Compound activity as filed in PubChem.
This is a sample that favours compounds with a hit; in the whole collection about 19% have one here.
DT40 TDP1 no CPT: qHTS for Inhibitors of human tyrosyl-DNA phosphodiesterase 1 (TDP1): qHTS in cells in absence of CPT | DT40 Tdp1-/- hTDP1 cells, no CPT, ATP luminescence, 48 h | Potency, µM (doses to about 46.2 µM), inactives show at the top dose activity change, negative = growth inhibition, hits mostly inhibitors | 15% of 420,000 active | AID 686978, 2013; further: potency means the concentration at half of the fitted maximal effect; nearly all actives have a fitted effect of over 55% in size
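DT40 Tdp1-/-;hTDP1 cells, no CPT (DMSO vehicle only), 400 cells/well; compounds pin-transferred; ≥48 hr, 37 °C; CellTiter-Glo 30 min RT dark, luminescence read.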
IL-1B inflam inh: blocks inflammasome-driven IL-1 beta release | 4.7% of 360,000 active | activity change, % at 57.5 µM | AID 743279 | THP-1 LPS/ATP IL-1B secretion, AlphaLISA, 16 h; active compounds read low; in the data active means activity change below about -50%; inconclusive means mostly about -30% to -49%
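THP-1 cells pretreated 1 hr with compounds (up to 57.5 uM final), then stimulated with LPS (250 ng/mL final) plus ATP (1.25 mM final); secreted IL-1B measured by AlphaLISA after 16 hr, decreased signal indicating inhibition.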
TDP1 inh: inhibitors of human tyrosyl-DNA phosphodiesterase TDP1 | recombinant TDP1, AlphaScreen DNA substrate cleavage | Potency, µM (titrated, usually from 130 µM), for the others: at the top dose activity change, negative = inhibition, hits mostly inhibitors | 0.28% of 350,000 active | AID 485290; further: potency means the concentration at half of the fitted maximal effect; nearly all actives have a fitted effect of over 40% in size
Target sequence (Q9NUW8 whole entry, looked up): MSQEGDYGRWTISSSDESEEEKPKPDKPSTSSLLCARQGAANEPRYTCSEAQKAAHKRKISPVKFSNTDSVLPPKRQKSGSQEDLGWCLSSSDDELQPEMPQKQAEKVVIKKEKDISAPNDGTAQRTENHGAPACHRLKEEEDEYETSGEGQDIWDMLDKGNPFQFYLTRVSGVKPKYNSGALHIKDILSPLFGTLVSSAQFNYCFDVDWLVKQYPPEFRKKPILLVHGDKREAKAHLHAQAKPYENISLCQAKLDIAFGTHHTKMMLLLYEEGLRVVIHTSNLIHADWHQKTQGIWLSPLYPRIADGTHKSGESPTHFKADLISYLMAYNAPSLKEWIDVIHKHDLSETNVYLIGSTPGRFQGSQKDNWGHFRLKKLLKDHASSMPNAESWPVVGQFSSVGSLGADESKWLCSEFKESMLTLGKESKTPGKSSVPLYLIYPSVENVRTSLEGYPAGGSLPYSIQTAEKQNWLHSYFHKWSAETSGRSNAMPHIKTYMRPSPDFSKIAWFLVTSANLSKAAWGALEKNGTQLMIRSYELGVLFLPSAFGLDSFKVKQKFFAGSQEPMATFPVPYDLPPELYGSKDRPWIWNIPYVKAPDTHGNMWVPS
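Recombinant human Tdp1 (E. coli-expressed, 1 nM final) preincubated with compounds 15 min at room temperature, then 5'-biotin/3'-phosphotyrosine-FITC DNA substrate (15 nM final) added for 5 min. AlphaScreen beads (10 ug/ml final) added 10 min; cleavage lowers signal.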
DT40 TDP1 CPT: growth inhibition of DT40 Tdp1-/-;hTDP1 cells with camptothecin (screen for TDP1 inhibitors) | AID 686979 | chicken DT40 Tdp1-/-;hTDP1 cells + 20 nM CPT, ATP luminescence, 48 h | 12% of 420,000 active | Potency, µM (titrated, usually from 46.2 µM), for inactives: top-dose activity change, negative = growth inhibition, most hits filed as inhibitors; further: potency means the concentration at half of the fitted maximal effect; nearly all actives have a fitted effect of over 55% in size
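Chicken DT40 Tdp1-/- cells stably complemented with human TDP1 were seeded at 400 cells/well in medium containing 20 nM camptothecin, exposed to pin-transferred compounds, and grown at 37 °C for at least 48 hr. Viability was read as ATP luminescence.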
Giardia kill: Giardia lamblia killing | Giardia lamblia trophozoite viability | activity change, % at 7.66 µM, hits read low | 0.15% of 340,000 active; in the data active means activity change below about -80%; inconclusive means between about -30% and that limit;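 further: parasites exposed to compound for two days anaerobically before the ATP read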
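Killing of trophozoites was scored by loss of ATP luminescence after a 48 hrs anaerobic exposure to compounds at 37 deg C, using 100 cells per well.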
ELG1 repair inh: blocks ELG1-dependent DNA repair in HEK293T cells. HEK293T ELG1-luciferase reporter, luminescence, 16 h; DNA damage induced by 5-fluorouridine. Potency, µM (top dose mostly 46.1 µM), inactives show at the highest dose activity change, negative = inhibition, hits mostly inhibitors. 2.3% of 330,000 active; further: potency means the concentration at half of the fitted maximal effect; nearly all actives have a fitted effect of over 55% in size
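Luminescence from the luciferase reporter, measured 30 min after ONE-Glo reagent at room temperature, was the read-out. Beforehand, 2,000 cells per well were exposed for 16 hr at 37 °C to 5-fluorouridine together with compound or vehicle.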
* hit, by the source's call; ? = inconclusive; . = not tested or not shown; [ ] = remark or other dose. Unless noted, the call rests on the fitted dose curve; in most records, active means well fitted curve in the direction sought with a large enough effect; inconclusive means small, poorly fitted or top-dose-only effect, or another doubt; inactive means no such curve, though single readings can be large; an effect the other way counts as inactive or inconclusive. On the % scale 0 is the no-effect control and ±100 the full control effect.

SMILES | DT40 TDP1 no CPT | IL-1B inflam inh | TDP1 inh | DT40 TDP1 CPT | Giardia kill | ELG1 repair inh
O=C(NCc1ccc2c(c1)OCO2)C(=O)NCC1OCCN1S(=O)(=O)c1ccccc1 (stereo not given) | ? | -3.0 | . | -6.0% | 9.9 | .
COc1ccccc1-c1noc(-c2ccc(NCCc3ccccc3)c([N+](=O)[O-])c2)n1 | 1.6% | . | 11.4% | 3.2% | . | .
Cc1cc(C)c(NC(=O)C(=O)NCCc2csc(-c3ccc(F)cc3)n2)c(C)c1 | 16.4µM* | . | 3.0% | 18.4µM* | . | .
Cc1ccccc1CNc1ncnc2cc(Cl)ccc12 | ? | 52.8 | . | -5.6% | -0.7 | -6.5%
CC1CCN(C(=O)Cn2c(=O)n(CCc3ccccc3)c(=O)c3ccccc32)CC1 | 16.4µM* | 4.8 | 4.5% | 14.6µM* | -5.5 | ?
COc1ccc(-c2nsc(NC(=O)c3oc4cc(C)c(C)cc4c3C)n2)cc1 | -11.8% | . | -2.3% | -6.1% | . | .
CCOC(=O)Nc1nc(C)c(C(=O)c2ccc(Cl)cc2)s1 | ? | 6.4 | -1.6% | ? | -21.4 | 7.5%
CCOc1cccc(-c2nnc3n2N=C(c2cc(OC)ccc2OC)CS3)c1 | 8.2µM* | -25.1 | 0.7% | ? | -7.1 | 5.17µM*
O=C(/C=C/c1ccc([N+](=O)[O-])cc1)c1cccs1 | ? | -11.5 | -5.5% | ? | -19.1 | -1.7%
Clc1ccc2c(c1)-c1c(cnc3cc(-c4ccccc4)nn13)CO2 | -14.0% | . | 7.1% | -16.4% | . | .
COCCNc1oc(-c2ccc(Cl)cc2)nc1C#N | -3.8% | -55.9* | 2.0% | 0.9% | -10.8 | ?
Cc1nn(-c2ccccc2)c2c1N(CC(=O)N1CCN(c3cccc(Cl)c3)CC1)C(=O)CS2 | 20.6µM* | . | 7.1% | ? | . | .
CCCCN(C(=O)c1ccc(N2CCCC2=O)cc1)c1c(N)n(CCC)c(=O)[nH]c1=O | 6.51µM* | -11.1 | 2.4% | -15.4% | ? | 6.8%
COCCN(C(=O)COC(=O)C(c1ccccc1)c1ccccc1)c1c(N)n(Cc2ccccc2)c(=O)[nH]c1=O | ? | -25.5 | 3.3%[0.505 µM] | ? | 0.0 | -3.6%
COc1ccc(CN(CC2CCC(C(=O)O)CC2)C(=S)Nc2cccc(C)c2)cc1 (stereo not given) | -16.5% | 16.9 | 0.0% | -4.2% | -12.4 | -2.2%
CC1CCCCN1S(=O)(=O)c1ccc2c(c1)oc(=O)n2CC(=O)Nc1ccc(Cl)cc1 (stereo not given) | ? | . | 2.3% | ? | . | .
Cc1nc2ccc(S(=O)(=O)N(CC(=O)Nc3cccc(F)c3)Cc3ccccc3)cc2s1 | ? | . | 3.8% | ? | . | .
O=C(CCSc1nc2ccccc2s1)N/N=C/c1c(O)ccc2ccccc12 | 3.66µM* | 192.4 | 5.6% | 6.51µM* | 2.2 | -10.7%
COC(=O)[C@@]12CCCN1[C@H](c1ccc(-c3ccc(OC)cc3)c(OC)c1)[C@H]1C(=O)N(C)C(=O)[C@H]12 | ? | -0.7 | 4.2% | ? | 8.0 | -19.2%
CCCCn1nnnc1C(c1cc2ccccc2o1)N1CCCN(C(=O)OC(C)(C)C)CC1 (stereo not given) | ? | -18.8 | . | ? | . | .
CS(=O)(=O)Nc1cccc(C(=O)CC2(O)C(=O)Nc3ccccc32)c1 (stereo not given) | -6.2% | 7.5 | 2.0% | 10.7% | -20.4 | -5.4%
COc1ccc(Cc2nn3c(-c4ccccc4Br)nnc3s2)cc1 | ? | -84.5* | 8.7% | ? | -4.9 | ?
COc1ccc(Nc2oc(-c3ccc(Cl)cc3)nc2C#N)cc1 | 2.91µM* | -15.0 | 5.2% | 6.51µM* | 8.3 | ?
COc1ccc(CCn2c(=S)[nH]c3cc(C(=O)NCc4ccco4)ccc3c2=O)cc1OC | 16.4µM* | 14.8 | -3.1% | 20.6µM* | -0.1 | -21.7%
CCc1ccc(C(C)NC(=O)c2ncn[nH]2)cc1 (stereo not given) | -0.8% | 12.4 | 0.0% | -7.6% | -0.7 | 9.3%
SMILES | DT40 TDP1 no CPT | IL-1B inflam inh | TDP1 inh | DT40 TDP1 CPT | Giardia kill | ELG1 repair inh
CCOC(=O)C1C(C(=O)OC)=C(c2ccc(OC)cc2)c2ccccc2N1S(=O)(=O)C(F)(F)F (stereo not given) | 16.4µM* | -20.2 | -27.8%[56.1 µM] | ? | 13.4 | 11.6µM*
COc1cc(NC(=O)c2noc3c2CCC3)c(OC)cc1Cl | -26.9% | 25.2 | 9.1% | -22.5% | -9.7 | 4.6%
CCCCNc1c(-c2ccc(F)cc2)nc2nc(C)cc(C)n12 | ? | 15.8 | . | ? | . | .
COC(=O)C1CC23C=CCN4CCC5(c6ccccc6NC15C2C)C43 (stereo not given) | 1.3µM* | 38.1 | . | 1.03µM* | -1.7 | ?
CC(=O)c1c(C(C)=O)c(C)n(-c2nc(-c3ccc(Br)cc3)c(C)s2)c1C | 16.4µM* | -27.7 | 3.9% | 18.4µM* | -15.5 | ?
Cn1c(=O)[nH]c(=O)c2c1nc(N(CCO)Cc1ccccc1)n2CCCc1ccccc1 | ? | -8.0 | 3.9% | 25.9µM* | -12.6 | -8.3%
COC(=O)c1c(N)sc(C(=O)N2CCOCC2)c1C | -12.3% | 44.3 | 6.8% | -1.0% | 14.4 | -0.8%
COc1ccc(C2/C=C\CN(C(=O)C3CC3)C(C)C(=O)N2Cc2ccc(F)cc2)cc1 (stereo not given) | . | . | 6.2% | . | 0.6 | .
Cc1ccc(C(=O)Nc2ccccc2-c2ccccc2)cc1S(=O)(=O)Nc1cccc(C)c1C | 20.6µM* | ? | 6.4% | ? | -12.0 | ?
CC(C)(C)n1nnnc1C(c1ccc(Cl)cc1)N1CCCc2ccccc21 (stereo not given) | 14.6µM* | 29.2 | 2.1% | ? | -16.4 | 19.5%
COc1ccccc1Nc1ncnc2c1nc1n2CCCCC1 | ? | . | 1.2% | ? | . | .
CN(C)/N=C/c1cc([N+](=O)[O-])ccc1O | ? | 23.3 | 5.4% | -23.0% | -1.3 | 1.2%
Cc1ccc2nc(-c3ccc(SCC(=O)Nc4nc(C)cs4)nc3)[nH]c2c1 | 10.3µM* | 9.3 | 2.6% | 18.4µM* | -28.4 | ?
Cc1ccc(C(C)C)c(OCc2ccc(C(=O)N/N=C/c3ccc(C(=O)O)cc3)cc2)c1 | ? | 14.9 | . | ? | 4.8 | ?
COc1ccc(-c2nc(CSCC(=O)NC3CCCc4ccccc43)c(C)o2)cc1OC (stereo not given) | 20.6µM* | -2.6 | 7.0% | ? | 1.7 | 16.4µM*
COc1ccc(CCn2c(C(C)C)nc3c(c(=O)c4ccccc4n3C)c2=O)cc1 | 11.6µM* | -3.2 | -2.7% | 16.4µM* | -0.9 | 16.4µM*
Cc1cccc(N2CCN(C(=O)c3ccc4c(c3)N(Cc3cccc(Cl)c3)C(=O)c3ccccc3S4=O)CC2C)c1 (stereo not given) | 6.51µM* | . | 6.6% | 5.8µM* | . | .
COc1cccc(COC(=O)C(Cc2ccccc2)NC(=O)c2ccco2)c1 (stereo not given) | 6.3% | 16.1 | . | 0.3% | . | .
